Results taken from PubChem BioAssay.
“And” between values parts separate entries of the source, which are not always exact repeats. Equal entries are not always repeated. A structure can be active in one record and inactive in another. The source made the active and inactive calls.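 Rule for the calls, unless noted: active = inhibition at or above 50% relative to wild type and mutant plate controls; inactive = inhibition below 50%.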

What was measured:
[1] = inhibitors of TNFa-induced NFkB p65 translocation, primary screen, imaging, HUVEC, MLSMR starter and 10KST1 sets (AID 438;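 active = inhibition above 20% together with a positive visual image hit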;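 note: compound added about 3h40 before a 20 min TNFalpha stimulation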;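 for inhibition: signal is the nuclear over cytoplasmic p65 intensity ratio per well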); details: HUVEC TNFa-induced p65 nuclear translocation; cell count: measured here: nuclei count (cytotoxicity indicator), at 2.08 µM; inhibition: at 2 µM, stronger effect = higher value, 0% TNFa-plus-vehicle, 100% no-TNFa wells
[2] = inhibitors of mutant huntingtin aggregation, primary screen, imaging, exon1htt(103Q)mCFP cells, high-content imaging (AID 483;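 active = visual image review flags a hit and inhibition of aggregation exceeds 20%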;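 note: compound exposure lasted 3 days before fixation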;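 for nuclei count: percent of the per-plate median nuclei count of sample wells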); details: exon1htt(103Q)mCFP cell line, aggregate imaging, at 2 µM; inhibition of aggregation: stronger effect = higher value; nuclei count: measured here: cell count, toxicity
[3] = inhibitors of E-selectin induction by TNFa, primary screen, imaging, HUVEC, immunofluorescence, MLSMR starter and 10KST1 sets (AID 487;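 active = visually confirmed hit in the image check and inhibition above 20%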;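 for inhibition: signal is fraction of cell area covered by stained E-selectin grains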;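 for nuclei count: 100% = median nuclei count of all wells on the same plate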); details: HUVEC TNFalpha-induced E-selectin immunofluorescence imaging, at 2 µM; inhibition: stronger effect = higher value; nuclei count: measured here: cell number, toxicity
[4] = DUSP6 inhibitors restoring Erk phosphorylation by chemical complementation, primary imaging in DUSP6-transfected HeLa (AID 609;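 active = compounds giving at least 50% inhibition in the cell-based MKP-3 phosphatase rescue imaging test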;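 for inhibition: phospho-Erk level distribution per well compared with pooled transfected vehicle control wells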); details: HeLa MKP-3 transfected, phospho-Erk imaging KS statistic, at 10 µM, cells stimulated with TPA for 15 min
[5] = target: Dual specificity protein phosphatase 6 (Homo sapiens) (UniProt Q16828); assay: as above; details: HeLa MKP-3 transfected, phospho-Erk imaging KS statistic; at 10 µM; stronger effect = higher value; cells stimulated with TPA for 15 min
[6] = target: Voltage-gated potassium channel subunit beta-2 (Rattus norvegicus) (UniProt P62483); assay: KvBeta enzyme negative modulators, primary screen, biochemical, NADPH fluorescence (AID 622;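 active = fluorescence slope higher than the sample average by over 3 SD, cut at about -0.22 in these data, passing the limit was not always enough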;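 note: slope of raw intensity against log time taken from 70 to 1610 s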); details: recombinant KvBeta, 4-cyanobenzaldehyde reduction, at 10 µM, stronger effect = higher value
[7] = target: Voltage-gated potassium channel subunit beta-2 (Rattus norvegicus) (UniProt P62483); assay: KvBeta positive modulators, primary screen, biochemical, NADPH fluorescence (AID 623;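 active = NADPH fluorescence slope more negative than the mean of all samples by about 3 SD, 99.7% confidence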;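 note: fluorescence intensity change per second fitted from 20 to 320 s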); details: Recombinant KvBeta, NADPH fluorescence decrease slope, 10 min; at 10 µM; stronger effect = lower value
[8] = target: Alpha-2C adrenergic receptor (Homo sapiens) (UniProt P18825); assay: modulators of alpha2C/GIRK thallium flux, primary screen, cell-based, HEK293 alpha2C/GIRK1/2 (AID 624;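 active = fluorescence slope after compound addition differing from the mean of all screened samples at 99.7% confidence, in either direction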;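 note: slope of fluorescence ratio to pre-addition baseline per second over 15 to 24 s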); details: thallium flux BTC fluorescence, at 10 µM, actives lie on both sides
[9] = inhibitors of larval lipid processing in zebrafish, primary screen, whole organism, PED6 fluorescence, gall bladder and intestine (AID 686;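 active = a full or partial loss of lipid-probe fluorescence in the fish gall bladder, intestine or both, judged by eye; inactive = no fluorescence loss, or compound toxic to the fish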;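 note: larvae 5 to 7 days old with five fish per well; signal comes from phospholipase A2 cleavage of quenched PED6 carried via bile; overnight exposure to compound and PED6 before scoring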); details: Zebrafish larvae PED6 lipid processing, fluorescence scoring; screened at 20 µM (by protocol)
[10] = inhibitors of Chlamydomonas gravitaxis, primary screen, whole organism, Chlamydomonas reinhardtii, WT vs cilia-less mutant, absorbance, 96-well (AID 463189); details: OD600 absorbance, 2 days, at 10 µM, stronger effect = higher value;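 note: 0% = wild type cc124 cells in DMSO and 100% = ciliumless bld1 mutant cells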
[11] = inhibitors of Sendai virus-induced IRF3 signaling, primary screen, TLR/RLR signaling modifier project, cell-based, Sendai virus stimulus, luciferase, 10K MLSCN set (AID 602276;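 active = inhibition at or above 50% at 10 µM; inactive = inhibition below 50%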;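 note: firefly luciferase from ISG56 promoter only with Renilla not read in this screen; 0% = Sendai virus plus DMSO and 100% = medium plus DMSO without virus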); details: HEK293 RL24 IRF3 luciferase reporter, at 10 µM, stronger effect = higher value
[12] = inhibitors of poly I:C-induced TLR3 signaling, primary screen, cell-based, poly I:C stimulus, luciferase, 10K MLSCN set (AID 602277;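 active = inhibition of the reporter signal at or above 50%; inactive = inhibition below 50%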); details: HEK293-TLR3 RL24 IRF3 luciferase reporter, at 10 µM, stronger effect = higher value
[13] = measured here: cell density z-score
[14] = measured here: nuclear c-Myc green intensity z-score
[15] = measured here: nuclear pErk red intensity z-score, stronger effect = higher value

Sequence of Voltage-gated potassium channel subunit beta-2 (Rattus norvegicus) (P62483 whole entry, looked up): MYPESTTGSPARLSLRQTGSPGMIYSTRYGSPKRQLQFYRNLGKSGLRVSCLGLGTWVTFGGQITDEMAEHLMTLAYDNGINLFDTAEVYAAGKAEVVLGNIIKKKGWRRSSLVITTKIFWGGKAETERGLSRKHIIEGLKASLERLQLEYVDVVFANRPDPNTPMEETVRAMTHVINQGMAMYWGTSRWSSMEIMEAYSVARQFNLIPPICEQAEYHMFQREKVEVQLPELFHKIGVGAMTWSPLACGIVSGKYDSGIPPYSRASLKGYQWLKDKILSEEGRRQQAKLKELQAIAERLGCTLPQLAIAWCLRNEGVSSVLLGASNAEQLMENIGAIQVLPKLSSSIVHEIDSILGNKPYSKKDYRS
Sequence of Alpha-2C adrenergic receptor (Homo sapiens) (P18825 whole entry, looked up): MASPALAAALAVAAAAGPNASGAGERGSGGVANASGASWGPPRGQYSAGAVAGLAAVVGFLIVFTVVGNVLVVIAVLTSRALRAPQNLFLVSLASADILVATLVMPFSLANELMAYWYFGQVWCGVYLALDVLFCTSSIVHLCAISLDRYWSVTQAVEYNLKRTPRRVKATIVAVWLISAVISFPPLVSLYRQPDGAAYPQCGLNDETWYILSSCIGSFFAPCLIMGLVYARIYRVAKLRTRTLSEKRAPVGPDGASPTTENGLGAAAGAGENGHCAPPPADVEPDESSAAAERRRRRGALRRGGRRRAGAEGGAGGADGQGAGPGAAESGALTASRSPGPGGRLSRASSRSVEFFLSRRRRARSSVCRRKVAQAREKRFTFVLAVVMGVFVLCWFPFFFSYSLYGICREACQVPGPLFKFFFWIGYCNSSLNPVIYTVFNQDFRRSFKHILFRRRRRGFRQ
Sequence of Dual specificity protein phosphatase 6 (Homo sapiens) (Q16828 whole entry, looked up): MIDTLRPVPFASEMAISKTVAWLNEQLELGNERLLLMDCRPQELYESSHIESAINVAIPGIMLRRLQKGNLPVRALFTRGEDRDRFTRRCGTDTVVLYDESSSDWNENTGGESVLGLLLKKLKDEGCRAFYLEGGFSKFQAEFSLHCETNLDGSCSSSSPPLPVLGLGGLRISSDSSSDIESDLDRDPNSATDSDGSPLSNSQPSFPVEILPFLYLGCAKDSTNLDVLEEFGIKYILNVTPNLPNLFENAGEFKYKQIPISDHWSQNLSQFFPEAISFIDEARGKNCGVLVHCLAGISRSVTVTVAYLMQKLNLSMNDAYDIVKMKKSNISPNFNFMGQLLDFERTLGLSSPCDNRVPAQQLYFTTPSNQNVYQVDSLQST

SMILES | cell count [1] | inhibition [1] | inhibition of aggregation [2] | nuclei count [2] | inhibition [3] | nuclei count [3] | z-score [4, 13] | z-score [4, 14] | z-score [4, 15] | inhibition [5] | fluorescence slope [6] | NADPH fluorescence slope [7] | slope [8] | outcome [9] | inhibition [10] | inhibition [11] | inhibition [12]
CCCCCCCC(=O)OCC(=O)[C@@]1(O)CC[C@H]2[C@@H]3CCC4=CC(=O)CC[C@]4(C)[C@H]3[C@@H](O)C[C@@]21C | 531 | -8.2% (inactive) | -25.1% (inactive) | 92.7% | 3.4% (inactive) | 107% | -0.552 | -1.25 | -0.122 | -8.38% (inactive) | -0.503 (inactive) | -5.1e-05 (inactive) | 0.0075 (inactive) | inactive | -10.8% (inactive) | 15.2% (inactive) | 49.5% (inactive)
C[C@@H]1C[C@H]2[C@@H]3C[C@H](F)C4=CC(=O)C=C[C@]4(C)[C@@]3(F)[C@@H](O)C[C@]2(C)[C@@]1(O)C(=O)COC(=O)C(C)(C)C | 563 | 1.4% (inactive) | -3% (inactive) | 51.7% | -36.8% (inactive) | 92.6% | 0.404 | -0.122 | -1.39 | 5.42% (inactive) | -0.475 (inactive) | -6.6e-05 (inactive) | 0.00583 (inactive) | inactive | -9.6% (inactive) | 2.87% (inactive) | 35.9% (inactive)
CN1CCCN(C(c2ccccc2)c2ccc(Cl)cc2)CC1 (stereo not given) | 564 | 5.7% (inactive) | -11.5% (inactive) | 103% | -6.3% (inactive) | 120% | 0.561 | -0.226 | 0.2 | -5.24% (inactive) | -0.519 (inactive) | -1.7e-06 (inactive) | 0.00369 (inactive) | inactive | 43% (inactive) | -26.9% (inactive) | 68.6% (active)
Cc1nc2sccn2c(=O)c1CCN1CCC(=C(c2ccc(F)cc2)c2ccc(F)cc2)CC1 | 597 | -5.2% (inactive) | 4% (inactive) | 104% | -80.7% (inactive) | 112% | 0.864 | 0.124 | -0.385 | 27.9% (inactive) | -0.459 (inactive) | -4.2e-05 (inactive) | 0.0045 (inactive) | inactive; toxic | 29.2% (inactive) and 168% (active) | 12% (inactive) | -6.25% (inactive)
COc1cc(/C=C/C(=O)CC(=O)/C=C/c2ccc(O)c(OC)c2)ccc1O | 581 | -5.9% (inactive) | -6.4% (inactive) | 105% | -31.2% (inactive) | 119% | -0.124 | 0.198 | 0.203 | -8.38% (inactive) | -0.185 (active) | -1.1e-05 (inactive) | 0.0285 (active) | inactive | 102% (active) | 7.07% (inactive) | 6.1% (inactive)
